Source: PubChem BioAssay AID504697 (The Scripps Research Institute Molecular Screening Center, 2011)
Activity calls are given as the source filed them.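 How the source made its calls: active means EC50 at or below 10 µM; inactive means EC50 above 10 µM.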

Assay: fluorescence interference artefacts, compound only, dose response, artefact control for cardiac thin filament activator project, biochemical, no RTF in test wells (AID 504697);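 further: emission near 535 nm under roughly 485 nm excitation as for IANBD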
Conditions: compound-only fluorescence in RTF assay buffer with Ca2+ (no RTF in test wells), artifact counterscreen
With `CCOC(=O)c1sc(N)c(C#N)c1COC(=O)CNC(=O)c1cc(OC)c(OC)c(OC)c1` the EC50 was 49.3 µM (inactive). In the case of `CCOC(=O)c1sc(-c2ccc(F)cc2)cc1NC(=O)Nc1ccccc1OC`, the EC50 is reported as > 71.4 µM (inactive). In the case of `O=C(c1ccc(COc2ccccc2Br)o1)N1N=C(C(F)F)CC1(O)C(F)F` (stereo unspecified), the EC50 is reported as > 71.5 µM (inactive). In the case of `CCOC(=O)c1sc2nc(C)nc(SCC(=O)NC3CCS(=O)(=O)C3)c2c1C` (stereo unspecified), the EC50 is reported as > 71.5 µM (inactive). For `CCOC(=O)/C(=C/C1=CC(=C/N(C)C)/C(=O)O1)C(C)=O`, the EC50 was 15.3 µM (inactive). For `O=C(NCc1nnc(SCC(=O)N2CCCCCC2)o1)c1ccco1`, the EC50 was > 71.5 µM (inactive).
